TGFb inhibitor – qHTS for Inhibitors of TGF-b; HepG2 CAGA-GFP TGF-b/SMAD3 reporter, GFP fluorescence, 18 h; TGF-beta stimulated, 500 pg/mL final; Potency, µM (highest dose often 46.1 µM), hits mostly inhibitors; 410,000 tested, 1.2% active; also: nearly all actives have a fitted effect of over 65% in size
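Read-out: total well GFP (ex488/em500-530) summed from mean per-cell fluorescence. Cells: HEPG2 CAGA-GFP, 1% FBS DMEM, 18 h at 37 degrees C with 500 pg/mL final TGF-beta. Unstimulated wells served as the full-inhibition control; stimulated DMSO wells = 0%.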
TDP1 cell CPT – qHTS for Inhibitors of human tyrosyl-DNA phosphodiesterase 1 (TDP1): qHTS in cells in presence of CPT; Potency, µM (titrated, usually from 46.2 µM), most hits filed as inhibitors; 420,000 tested, 12% active; chicken DT40 Tdp1-/-;hTDP1 cells + 20 nM CPT, ATP luminescence, 48 h; also: nearly all actives have a fitted effect of over 55% in size
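Cell growth measured by CellTiter-Glo luminescence after a minimum 48 h, 37 C compound exposure with 20 nM CPT in Tdp1-knockout DT40 cells stably expressing hTDP1, seeded 400/well; qHTS titration format.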
S2 tox – Viability Counterscreen for Primary qHTS for Inhibitors of ATXN expression; AID 651635, 2014; Potency, µM (titrated, usually from 56.7 µM), hits mostly cytotoxic; S2 cells (HEK-293 line with an ATXN2-luciferase reporter) viability, CellTiter-Fluor protease fluorescence, 24 h; 400,000 tested, 0.49% active; also: nearly all actives have a fitted effect of over 40% in size
DT40 TDP1 no CPT – qHTS for Inhibitors of human tyrosyl-DNA phosphodiesterase 1 (TDP1): qHTS in cells in absence of CPT. DT40 Tdp1-/- hTDP1 cells, no CPT, ATP luminescence, 48 h. Potency, µM (series often up to 46.2 µM), actives largely listed as inhibitors. 420,000 tested, 15% active. AID 686978, 2013; also: nearly all actives have a fitted effect of over 55% in size
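No-CPT arm: Tdp1-/-;hTDP1 DT40 cells (400/well) plus compounds, incubated ≥48 hr at 37 °C. Readout CellTiter-Glo luminescence.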
HepG2 tox – qHTS for Inhibitors of TGF-b: Cytotox Counterscreen; HepG2 CAGA-GFP viability, ATP luminescence, 18 h; Potency, µM (titrated, usually from 46.1 µM), most hits filed as cytotoxic; 410,000 tested, 0.76% active
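CellTiter-Glo luminescence gave cytotoxicity after 18 hours at 37 degrees C. The cells were HepG2 CAGA-GFP in 1% FBS DMEM, stimulated with 500 pg/mL TGF-beta after compound addition. %Activity was normalised to no-cell wells (complete cell-killing) and DMSO (no toxicity), and curves were fitted and classified.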
ATXN2 expr inh – Primary qHTS for Inhibitors of ATXN expression | HEK-293 ATXN2-luciferase reporter, luminescence, 24 h | 360,000 tested, 0.72% active | Potency, µM (doses to about 57 µM), most hits filed as inhibitors; also: nearly all actives have a fitted effect of over 55% in size
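qHTS (up to 57 uM final) was run with 24 h compound exposure of reporter cells at 37 °C. Each well was multiplexed: SteadyGlo luminescence measured ATXN2-luciferase expression after a fluorogenic Gly-Phe-AFC viability readout (25 uM final).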
Large screens that a line does not name were inactive. The list is not random: actives were taken first. Their share in the collection is about 17%. Calls follow the shape of the dose curve; as a rule, active = well fitted curve in the direction sought with a large enough effect; inconclusive = small, poorly fitted or top-dose-only effect, or another doubt; inactive = no such curve, though single readings can be large; an effect the other way counts as inactive or inconclusive.

Cn1c(N)c(C(=O)COC(=O)c2cccc(S(=O)(=O)NCc3ccccc3)c2)c(=O)n(C)c1=O	TDP1 cell CPT inconclusive, DT40 TDP1 no CPT inconclusive
CC(C)Cc1cc(C(=O)NCc2cccs2)no1	none
CC(C)C1C(=O)N(Cc2cn(CC3CCCCC3)nn2)CCS(=O)(=O)N1Cc1ccc(-c2ccc(Cl)nc2)cc1 (stereo not given)	TGFb inhibitor inconclusive, TDP1 cell CPT 15µM, S2 tox inconclusive, DT40 TDP1 no CPT 10µM
C=Cc1ccc(Cn2c(=O)n(-c3ccc(C)cc3)c(=O)c3c2c2cc(OC)ccc2n3C)cc1	TDP1 cell CPT inconclusive, DT40 TDP1 no CPT 26µM
COC(=O)CNc1cc(S(=O)(=O)N2CCCCC2)ccc1Oc1ccc(C(=O)OC)cc1	TDP1 cell CPT inconclusive, DT40 TDP1 no CPT inconclusive, ATXN2 expr inh inconclusive
CCCCN(C(=O)CSc1nc2ccccc2s1)c1c(N)n(CCCC)c(=O)[nH]c1=O	DT40 TDP1 no CPT inconclusive
COc1ccc(Nc2cc(C)c3ccccc3n2)cc1	TGFb inhibitor inconclusive, DT40 TDP1 no CPT inconclusive
CCn1c(SCC(=O)N(C)c2ccccc2)nc2c([nH]c3ccccc32)c1=O	none
CCOc1ccc(CCNC(=O)CCCc2nnc3n(C)c(=O)c4sccc4n23)cc1OCC	none
CCCCCCn1cnc2c(c1=O)c1nc3ccccc3nc1n2/N=C/c1ccco1	TDP1 cell CPT inconclusive, DT40 TDP1 no CPT 18.4µM
Cc1cc2c(cc1C)/C(=N/NC(=O)c1ccccn1)CCC2	TDP1 cell CPT inconclusive, DT40 TDP1 no CPT 23µM
O=C(O)c1cccnc1SC1CC(=O)N(c2ccc(OC(F)F)cc2)C1=O (stereo not given)	TDP1 cell CPT inconclusive, DT40 TDP1 no CPT 14.6µM
O=C(Cc1ccc(OCc2ccccc2)cc1)NO	TDP1 cell CPT inconclusive, DT40 TDP1 no CPT inconclusive (no result: S2 tox, ATXN2 expr inh)
CCOC(=O)c1c(Nc2ccccc2)nnc(-c2ccccc2)c1-c1ccccc1	TGFb inhibitor inconclusive, TDP1 cell CPT inconclusive, DT40 TDP1 no CPT inconclusive, ATXN2 expr inh inconclusive
CC(NC(=O)c1cc(-c2ccncc2)nc2ccc(Br)cc12)C1CCCO1 (stereo not given)	TDP1 cell CPT inconclusive
O=C(O)C(=O)/C(=C\c1cccc2ccccc12)c1ccc2ccccc2n1	TDP1 cell CPT inconclusive, DT40 TDP1 no CPT 18µM
Cc1cc(NC(=O)c2cc(-c3ccc(F)cc3)on2)nn1Cc1ccc(Cl)cc1	TDP1 cell CPT inconclusive (no result: S2 tox, ATXN2 expr inh)
C/C(=N/NC(=O)c1cccc(C)c1)c1c(O)cc(C)oc1=O	TDP1 cell CPT inconclusive, DT40 TDP1 no CPT 23µM
O=[N+]([O-])c1cc(S(=O)(=O)Nc2ccc(Cl)cc2)ccc1N/N=C/c1ccncc1	TGFb inhibitor inconclusive, TDP1 cell CPT inconclusive, DT40 TDP1 no CPT 5.8µM
Cc1ccc(NC(=O)Cn2c(=O)n(CCC(=O)NCc3ccccc3Cl)c(=O)c3ccccc32)cc1	TGFb inhibitor inconclusive, TDP1 cell CPT 16.4µM, DT40 TDP1 no CPT 20.6µM
COc1ccc(CNC(=O)CC23CC4CC(CC(C4)C2)C3)cc1OC	TDP1 cell CPT inconclusive
Cc1ccc(Cl)cc1N1CCN(C(=O)Cc2csc(Nc3nc(=S)[nH]c4ccccc34)n2)CC1	TDP1 cell CPT 13µM, DT40 TDP1 no CPT 15µM (no result: S2 tox)
C=CC[C@H](CC(=O)NCCO)C(=O)N[C@H](COC(=O)[C@@H](CC=C)Cc1ccc(F)cc1)C(C)(C)C	TDP1 cell CPT inconclusive, DT40 TDP1 no CPT 18µM
CCN(CC)CCCNc1nc(-n2nc(C)cc2C)nc2sc3c(c12)CC(C)(C)OC3	TDP1 cell CPT inconclusive, DT40 TDP1 no CPT inconclusive
CCOCCCn1c(SCC(=O)OCC)nc2c(sc3ccccc32)c1=O	TDP1 cell CPT inconclusive, DT40 TDP1 no CPT inconclusive
Cc1ccc(C)c(NC(=O)CSc2nc(=O)n(Cc3ccccn3)c3c2CCC3)c1	DT40 TDP1 no CPT inconclusive
CCOC(=O)c1ccc(-c2ccc(/C=C(\C#N)C(=O)Nc3c(C)cccc3Cl)o2)cc1	none
Cc1nnc(SCC(=O)Nc2ncc3c(n2)CC(c2ccccc2)CC3=O)s1 (stereo not given)	TDP1 cell CPT inconclusive
CCCc1nn2c(=O)cc(CSCC(=O)Nc3nnc(C(C)C)s3)nc2s1	none
CC(C)CCN1CCC[C@]2(N[C@H](c3ccc(C(F)(F)F)cc3)[C@@H]3C(=O)N(Cc4ccccc4)C(=O)[C@@H]32)C1=O	TDP1 cell CPT 18µM, S2 tox inconclusive, DT40 TDP1 no CPT 16µM
Cc1ccc(C)c(N2CCN(c3cc(C)nc4c(-c5ccc(Cl)cc5)c(C)nn34)CC2)c1	none (no result: TGFb inhibitor, S2 tox, ATXN2 expr inh)
COc1ccc(CNC(=O)CN2CCN(C(c3ccccc3)c3ccccc3)CC2)cc1	TDP1 cell CPT 18µM, DT40 TDP1 no CPT inconclusive
COc1cccc(CNC(=O)c2ccc3c(c2)N(Cc2ccc(F)cc2Cl)C(=O)c2ccccc2S3)c1	TGFb inhibitor inconclusive, TDP1 cell CPT inconclusive, DT40 TDP1 no CPT inconclusive (no result: S2 tox, ATXN2 expr inh)
COc1ccc(-c2ccc(SCC(=O)Nc3cccc(C(C)=O)c3)nn2)cc1OC	TDP1 cell CPT 13µM, DT40 TDP1 no CPT 18µM
COc1ccc(CCNC(=O)c2csc3c2CCCCC3)c(OC)c1	TDP1 cell CPT inconclusive, DT40 TDP1 no CPT inconclusive
CCN(CC)c1ccc(NC(=O)CSc2ccsc2[N+](=O)[O-])c(C)c1	TDP1 cell CPT inconclusive, DT40 TDP1 no CPT 18µM
COc1ccc(-c2onc(C)c2C)cc1S(=O)(=O)Nc1cccc(C#N)c1	TDP1 cell CPT 23.1µM, DT40 TDP1 no CPT 20.6µM (no result: S2 tox, ATXN2 expr inh)

Source: PubChem BioAssay (National Center for Advancing Translational Sciences (NCATS))
